Inconclusive results are not listed. Calls of active or inactive are those of the source. Calls follow the shape of the dose curve; as a rule, active = well fitted curve in the direction sought with a large enough effect in the repeat runs; inconclusive = weak or mixed curves; inactive = no such curve, though single readings can be large; an effect the other way counts as inactive or inconclusive.
Key:
[1] = qHTS RealTime-Glo MT Cell Viability Assay in HEK293 cells - 0 hour (AID 1224880); also: top concentration of the series differs between compounds; nearly all actives have a fitted effect of over 45% in size
Outline: (§1)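 Real-time viability in HEK293: signal arises when living cells convert a prosubstrate for NanoLuc in the medium, so luminescence tracks viable cell number. Compound (23 nL, DMSO) added 5 h post-seeding; kinetic reads at 0–40 h, 37 C.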

[2] = A CellTox Green Cytotoxicity Assay to monitor cytotoxicity in HepG2 cells - 32 hour (AID 1224883); also: nearly all actives have a fitted effect of over 50% in size; also: potency is read from the fitted curve at half-maximal effect
Outline: (§2)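 Cells and non-lytic dye reagent are dispensed together (600 HepG2 cells/well) and incubated 5 h before DMSO compound transfer. Kinetic fluorescence is then recorded in the same wells during 40 h at 37 C.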

[3] = A CellTox Green Cytotoxicity Assay to monitor cytotoxicity in HEK293 cells - 8 hour (AID 1224884); also: nearly all actives have a fitted effect of over 35% in size; also: potency is read from the fitted curve at half-maximal effect
Outline: (§3)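 Cells (HEK293, 600/well) and dye reagent are dispensed together. After 5 h at 37 C, 23 nL compound is pinned in. Plates stay at 37 C for 40 h with fluorescence read at 0h, 8h, 16h, 24h, 32h and 40h.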

[4] = qHTS RealTime-Glo MT Cell Viability Assay in HEK293 cells - 24 hour (AID 1224886); also: nearly all actives have a fitted effect of over 50% in size; also: potency is read from the fitted curve at half-maximal effect; as to activity change, negative = cytotoxicity: top concentration of the series differs between compounds
Outline: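 Viability tracked continuously by luminescence as live cells reduce a prosubstrate for NanoLuc; HEK293 cells preincubated 5 h, compound-treated at 37 C, and read at 0, 8, 16, 24, 32 and 40 h.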

[5] = qHTS RealTime-Glo MT Cell Viability Assay in HEK293 cells - 8 hour (AID 1224887); also: nearly all actives have a fitted effect of over 50% in size; also: potency is read from the fitted curve at half-maximal effect; as to activity change, negative = cytotoxicity: top concentration of the series differs between compounds
Outline: as §1

[6] = A CellTox Green Cytotoxicity Assay to monitor cytotoxicity in HEK293 cells - 16 hour (AID 1224888); also: nearly all actives have a fitted effect of over 35% in size; also: potency is read from the fitted curve at half-maximal effect
Outline: as §3

[7] = qHTS RealTime-Glo MT Cell Viability Assay in HepG2 cells - 0 hour (AID 1224889); also: nearly all actives have a fitted effect of over 50% in size; also: potency is read from the fitted curve at half-maximal effect
Outline: (§4)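 Viability was tracked continuously by NanoLuc luminescence from prosubstrate reduced by living HepG2 cells, at successive time points over 40 h of compound exposure. Cells with reagent were preincubated 5 h at 37 °C before compound addition.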

[8] = A CellTox Green Cytotoxicity Assay to monitor cytotoxicity in HEK293 cells - 32 hour (AID 1224881); also: nearly all actives have a fitted effect of over 40% in size
Outline: as §3

[9] = A CellTox Green Cytotoxicity Assay to monitor cytotoxicity in HepG2 cells - 0 hour (AID 1224882); also: nearly all actives have a fitted effect of over 35% in size
Outline: as §2

[10] = qHTS RealTime-Glo MT Cell Viability Assay in HepG2 cells - 16 hour (AID 1224885); also: nearly all actives have a fitted effect of over 50% in size
Outline: as §4
% is scaled to controls: 0 for no effect and ±100 for the full control effect.

CN(C)C(=O)C(CCN1CCC(O)(c2ccc(Cl)cc2)CC1)(c1ccccc1)c1ccccc1
active: Potency [2] 19 µM | Potency [4] 9.52 µM | Potency [5] 12 µM
inactive: outcome [1] | Potency [3] | Potency [6] | Potency [7]

O=C1CC2(CCCC2)CC(=O)N1
inactive: outcome [1] | Potency [8] | Potency [9] | Potency [3] | outcome [10] | Potency [4] | Potency [5] | Potency [6] | Potency [7]

CC(C)=CCC/C(C)=C/C(=O)O
inactive: outcome [1] | Potency [8] | Potency [9] | Potency [3] | outcome [10] | Potency [4] | Potency [5] | Potency [6] | Potency [7]

CC(C)CCOC(=O)CC(C)C
inactive: outcome [1] | Potency [9] | Potency [2] | outcome [10] | Potency [4] | Potency [5] | Potency [7]

COc1cccc(Br)c1
inactive: outcome [1] | Potency [8] | Potency [3] | outcome [10] | Potency [4] | Potency [5] | Potency [6] | Potency [7]

O=C(O)Cc1cc(I)c(Oc2cc(I)c(O)c(I)c2)c(I)c1
inactive: outcome [1] | Potency [9] | Potency [2] | Potency [3] | outcome [10] | Potency [4] | Potency [5] | Potency [6] | Potency [7]

O=C(O)c1ccccc1S
inactive: outcome [1] | Potency [9] | Potency [2] | outcome [10] | Potency [4] | Potency [5] | Potency [6] | Potency [7]

CC(=O)O[C@H](CC(=O)[O-])C[N+](C)(C)C
inactive: outcome [1] | Potency [8] | Potency [9] | Potency [3] | outcome [10] | Potency [4] | Potency [5] | Potency [6] | Potency [7]

[O-][N+](=Nc1ccccc1)c1ccccc1
inactive: outcome [1] | Potency [9] | Potency [2] | Potency [3] | outcome [10] | Potency [4] | Potency [5] | Potency [6] | Potency [7]

NCC[C@H](O)C(=O)N[C@@H]1C[C@H](N)[C@@H](O[C@H]2O[C@H](CN)[C@@H](O)[C@H](O)[C@H]2O)[C@H](O)[C@H]1O[C@H]1O[C@H](CO)[C@@H](O)[C@H](N)[C@H]1O
inactive: activity change, negative = cytotoxicity [1] 1.06% [at 0.29 µM] | cytotoxicity increase [8] 0.628% [at 0.29 µM] | cytotoxicity [9] -4.16% [at 0.29 µM] | cytotoxicity increase [3] -8.01% [at 0.29 µM] | activity change, negative = cytotoxic [10] 3.3% [at 0.29 µM] | activity change, negative = cytotoxicity [4] 4.59% [at 0.29 µM] | activity change, negative = cytotoxicity [5] 2.61% [at 0.29 µM] | activity change [6] 0.183% [at 0.29 µM, active compounds read high] | activity change, negative = cytotoxicity [7] 7.1% [at 0.29 µM]

CCN(CC)S(=O)(=O)c1ccc(C(=O)O)cc1
inactive: Potency [9] | Potency [2] | outcome [10] | Potency [7]

CC(C)(O)c1ccccc1
inactive: outcome [1] | Potency [8] | Potency [9] | Potency [3] | outcome [10] | Potency [4] | Potency [5] | Potency [6] | Potency [7]

CC(C)c1cccc(C(C)C)c1N
inactive: outcome [1] | Potency [9] | Potency [3] | outcome [10] | Potency [4] | Potency [5] | Potency [6] | Potency [7]

CC1(C)SC(C)(C)SC(C)(C)S1
inactive: outcome [1] | Potency [8] | Potency [9] | Potency [3] | outcome [10] | Potency [5] | Potency [6] | Potency [7]

Nc1ncnc2c1ncn2Cc1c(F)cccc1Cl
inactive: outcome [1] | Potency [8] | Potency [9] | Potency [3] | outcome [10] | Potency [4] | Potency [5] | Potency [6] | Potency [7]

c1ccc(CCCc2ccccn2)cc1
inactive: outcome [1] | Potency [9] | Potency [3] | outcome [10] | Potency [4] | Potency [5] | Potency [6] | Potency [7]

COc1cc(O)cc(O)c1
inactive: Potency [8] | Potency [9] | Potency [2] | Potency [3] | outcome [10] | Potency [4] | Potency [5] | Potency [6] | Potency [7]

COc1cccc(OC)c1
inactive: outcome [1] | Potency [8] | Potency [9] | Potency [3] | outcome [10] | Potency [4] | Potency [5] | Potency [6] | Potency [7]

COc1cc(CCC(C)=O)ccc1O
inactive: outcome [1] | Potency [8] | Potency [9] | Potency [3] | outcome [10] | Potency [4] | Potency [5] | Potency [6] | Potency [7]

NC(=O)c1ncn([C@@H]2O[C@H](CO)[C@@H](O)[C@H]2O)c1O
active: Potency [3] 23.9 µM | Potency [6] 19 µM
inactive: outcome [1] | outcome [10] | Potency [4] | Potency [5] | Potency [7]

C/C=C1\C(=O)C[C@H]2[C@@H]3CCC4=CC(=O)CC[C@]4(C)[C@H]3CC[C@]12C
active: Potency [7] 7.61 µM
inactive: Potency [9] | Potency [3] | outcome [10] | Potency [6]

C=C(C)[C@@H]1CCC2=CC(=O)C[C@@H](C)[C@]2(C)C1
inactive: outcome [1] | Potency [8] | Potency [9] | Potency [3] | outcome [10] | Potency [4] | Potency [5] | Potency [6] | Potency [7]

COC(=O)c1ccc(C(=O)OC)c(C(=O)OC)c1
inactive: outcome [1] | Potency [8] | Potency [9] | Potency [3] | outcome [10] | Potency [4] | Potency [5] | Potency [6] | Potency [7]

Cc1ccccc1C(=O)O
inactive: outcome [1] | Potency [8] | Potency [9] | Potency [3] | outcome [10] | Potency [4] | Potency [5] | Potency [6] | Potency [7]

COC(=O)C1=C(C)NC(C)=C(C(=O)OCC(C)=O)C1c1ccccc1[N+](=O)[O-] (centres undefined)
inactive: Potency [8] | Potency [9] | Potency [2] | Potency [3] | Potency [4] | Potency [5] | Potency [6]

O=[N+]([O-])c1ccc(Oc2ccc([N+](=O)[O-])cc2)cc1
inactive: outcome [1] | Potency [8] | Potency [9] | Potency [3] | outcome [10] | Potency [6] | Potency [7]

Fc1ccccc1-c1ccccc1
inactive: outcome [1] | Potency [9] | Potency [3] | outcome [10] | Potency [4] | Potency [5] | Potency [6] | Potency [7]

C1CCCCCCCCCCC1
inactive: cytotoxicity increase [8] -37.3% [at 15.8 µM] | cytotoxicity [9] -1.21% [at 15.8 µM] | cytotoxicity increase [3] -28.5% [at 15.8 µM] | activity change, negative = cytotoxic [10] -3.94% [at 15.8 µM] | activity change [6] -33.7% [at 15.8 µM, active compounds read high] | activity change, negative = cytotoxicity [7] -19.7% [at 15.8 µM]
